The record followed here is PubChem BioAssay AID488832 (National Center for Advancing Translational Sciences (NCATS), 2010).

Results filed as inconclusive are left out. A number with no mark means an inactive call. Calls of active or inactive are those of the source. The call rests on the fitted dose curve; in most records, active means well fitted activation curve with a large enough effect; inconclusive means small, poorly fitted or top-dose-only effect; inactive means no such curve, though single readings can be large or run the other way.

The experiment in a line: Confirmation Concentration-Response Assay for Enhancers of SMN2 Splice Variant Expression for Further Probe SAR. The note with it: HEK293 SMN2 exon7-luciferase splicing reporter, luminescence, 30-36 h; series mostly up to 46.1 µM; activity, positive = activation: at the top concentration. An excerpt: NIH Chemical Genomics Center [NCGC] NIH Molecular Libraries Probe Production centers Network [MLPCN] MLPCN Grant: R03 MH084179-01 Assay Submitter (PI): Elliot Androphy NCGC Assay Overview: Spinal muscular atrophy (SMA) is caused by insufficient levels of the survival motor neuron protein SMN. The SMN locus on chromosome 5q13 contains two inverted copies of SMN called SMN1 and SMN2 which are 99% identical at the amino acid level. SMN1 is a fully functional protein and SMN2 skips exon 7 90% of the time. Skipping of exon 7 produces non-functional protein product. 10% of the SMN2 protein includes exon 7 and is fully functional. In the SMA disease state, mutations in the SMN1 locus are the cause of the disease state. Because only 10% of SMN2 is of the fully functional form, it is not sufficient to overcome the deficiency produced by the loss of the SMN1 product. A therapy that either increase the amount of SMN2 product made or to increase the inclusion of exon 7 has been proposed for the treatment of SMA. We have designed an assay to identify small molecules that can increase the amount of functional SMN2 product by appending a luciferase reporter gene after the native SMN2 gene, such that inclusion of exon 7 in the expressed product places the luciferase sequence in frame, thus generating functional luciferase enzyme.
NCGC Assay Protocol Summary: This screen utilizes a luciferase reporter gene assay, combining the promoter with the major portion of the native SMN2 cDNA (exons 1 -7, intron 8 , exon 8 fused to luciferase) stably expressed in HEK293 cells. Compounds that increase luciferase signal presumably enhance expression of the functional SMN2 splice variant. Passaging media contained DMEM w/ glutamax (+phenol red) 10% FCS, 1x pen/strep, 200 ug/ml hygro, 1x sodium pyruvate. Assay media contained DMEM w/ glutamax (-phenol red) 10% FCS, 1x pen strep, 1x pyruvate Sequence, Parameter, Value, Description (1) Cells, 5 uL, 2000 cells/well, 1536 TC treated White solid bottom plate (2) Time, 10-12 hours, 37C 5% CO2 (3) Compound, 23 nl, MLSMR Library (4) Control Compound, 23 nL, Sodium butyrate st 4.5mM (final) conc (5) Time, 30-36 hours, 37C 5% CO2 (6) Reagent, 3 ul, One Glo (TM) from Promega (7) Time, 5-15 minutes, Room temp (8) Detector, Viewlux: luminescent read, 60 second integration, high speed 2x binning Keywords: Spinal muscular atrophy, SMA, SMN2, high throughput screening, MLSMR, MLPCN, NIH Roadmap, qHTS and NCGC
Take `NC(=O)C1CCN(c2nccc(Cl)n2)CC1`: the “activity, positive = activation” value is 0%.

As to `NC(=O)C1CCN(c2nc(-c3ccccc3[N+](=O)[O-])cs2)CC1`, the Potency was 15400 nM (active).

Take `NC(=O)C1CCN(c2ncc(-c3ccc(Cl)cc3)s2)CC1`: the Potency was 137 nM (active).

As for `NC(=O)C1CCN(c2ncc(-c3cccc(N4CCCCC4)c3)s2)CC1`, the Potency is 1090 nM (active).

Take `NC(=O)C1CCN(c2ncc(-c3ccc(Br)cc3)s2)CC1`: the Potency is 218 nM (active).
